{
  "source": "the antibiotic and cytotoxicity screens of Wong et al. (2023)",
  "note": "The whole screen tested about 39,000 compounds, of which about 3,300 (8.5%) were called active. This is one part of a sample in which actives are shown more often than they occur.",
  "data": [
    {"test_system": "HepG2", "test": "cytotoxicity call (relative viability < 0.9)", "conditions": "10 µM", "values": [
      {"smiles": "Cc1noc(C)c1NC(=O)N(C)C[C@H]1Oc2ccc(NC(=O)Nc3ccc(C(F)(F)F)cc3)cc2C(=O)N([C@@H](C)CO)C[C@H]1C", "cytotoxicity call": "inactive"},
      {"smiles": "C[C@@H]1CN([C@@H](C)CO)C(=O)c2cc(NC(=O)CCC(F)(F)F)ccc2O[C@@H](C)CCCCO[C@H]1CN(C)Cc1ccc(Cl)c(Cl)c1", "cytotoxicity call": "inactive"},
      {"smiles": "C[C@H]1CN([C@@H](C)CO)C(=O)CCCn2cc(nn2)CO[C@H]1CN(C)C(=O)Nc1ccccc1C(F)(F)F", "cytotoxicity call": "inactive"},
      {"smiles": "C[C@@H]1CCCCO[C@@H](CN(C)Cc2ccc3c(c2)OCO3)[C@H](C)CN([C@@H](C)CO)C(=O)c2cc(NC(=O)Nc3ccc(F)cc3)ccc2O1", "cytotoxicity call": "inactive"},
      {"smiles": "C[C@@H]1CN([C@@H](C)CO)C(=O)Cc2cc(NS(C)(=O)=O)ccc2O[C@H]1CN(C)C(=O)Nc1ccc(F)cc1", "cytotoxicity call": "inactive"},
      {"smiles": "Cc1ccc(S(=O)(=O)N(C)C[C@@H]2Oc3c(NS(=O)(=O)c4cccs4)cccc3C(=O)N([C@H](C)CO)C[C@@H]2C)cc1", "cytotoxicity call": "active"},
      {"smiles": "C[C@@H]1CN([C@@H](C)CO)C(=O)c2cc(NC(=O)Nc3ccc(F)cc3)ccc2O[C@@H](C)CCCCO[C@@H]1CN(C)S(=O)(=O)c1ccc(Cl)cc1", "cytotoxicity call": "inactive"},
      {"smiles": "O=C1N[C@H](Cc2c[nH]c3ccccc23)COC(=O)[C@@H](Cc2ccc(F)cc2)CCC=CC[C@H]1CC(=O)N(CCO)Cc1ccccc1", "cytotoxicity call": "active"},
      {"smiles": "C[C@@H]1CCCCO[C@H](CN(C)S(=O)(=O)c2ccc(Cl)cc2)[C@@H](C)CN([C@@H](C)CO)C(=O)c2cc(NS(=O)(=O)c3cccs3)ccc2O1", "cytotoxicity call": "inactive"},
      {"smiles": "C[C@@H]1CCCCO[C@@H](CN(C)S(=O)(=O)c2ccc(F)cc2)[C@H](C)CN([C@H](C)CO)C(=O)c2cc(NC(=O)Cc3ccccc3)ccc2O1", "cytotoxicity call": "inactive"},
      {"smiles": "Cc1ccc(S(=O)(=O)Nc2ccc3c(c2)C(=O)N([C@H](C)CO)C[C@@H](C)[C@H](CN(C)Cc2ccc4c(c2)OCO4)OCCCC[C@H](C)O3)cc1", "cytotoxicity call": "active"},
      {"smiles": "COc1ccccc1CNC(=O)C[C@H]1C[C@@H]2c3cc(NC(=O)NC4CCCC4)ccc3O[C@@H]2[C@H](CO)O1", "cytotoxicity call": "inactive"},
      {"smiles": "C[C@H]1CCCCO[C@@H](CN(C)S(=O)(=O)c2cccs2)[C@@H](C)CN([C@@H](C)CO)C(=O)c2cc(NS(=O)(=O)c3ccc(Cl)cc3)ccc2O1", "cytotoxicity call": "inactive"},
      {"smiles": "C[C@H](N[P@@](=O)(OC[C@H]1O[C@@H](n2ccc(N)nc2=O)C(F)(F)[C@@H]1O)Oc1ccccc1)C(=O)OCc1ccccc1", "cytotoxicity call": "inactive"},
      {"smiles": "C[C@@H]1CN([C@H](C)CO)C(=O)c2cccc(NC(=O)Nc3ccc4c(c3)OCO4)c2O[C@@H]1CN(C)Cc1ccc(C(=O)Nc2ccccc2N)cc1", "cytotoxicity call": "inactive"},
      {"smiles": "COc1cccc(NC(=O)N(C)C[C@@H]2Oc3cc(C#Cc4ccncc4)ccc3S(=O)(=O)N([C@@H](C)CO)C[C@H]2C)c1", "cytotoxicity call": "active"},
      {"smiles": "COCc1cc(C)nc2n[nH]c(N)c12", "cytotoxicity call": "active"},
      {"smiles": "Cc1ccc(S(=O)(=O)Nc2cccc3c2O[C@H](CN(C)S(=O)(=O)c2ccccc2)[C@@H](C)CN([C@H](C)CO)C3=O)cc1", "cytotoxicity call": "inactive"},
      {"smiles": "C[C@H]1CN([C@@H](C)CO)C(=O)c2cccc(NC(=O)C3CC3)c2O[C@@H]1CN(C)Cc1ccc(Oc2ccccc2)cc1", "cytotoxicity call": "inactive"},
      {"smiles": "C[C@H]1CCCCO[C@@H](CN(C)C(=O)Nc2ccc(C(F)(F)F)cc2)[C@@H](C)CN([C@@H](C)CO)C(=O)c2cc(NC(=O)CCC(F)(F)F)ccc2O1", "cytotoxicity call": "inactive"},
      {"smiles": "C[C@@H]1CN([C@@H](C)CO)C(=O)c2cccc(NS(=O)(=O)c3cn(C)cn3)c2O[C@H]1CN(C)C(=O)Nc1ccc(F)cc1", "cytotoxicity call": "inactive"},
      {"smiles": "C[C@@H]1CN([C@H](C)CO)C(=O)c2cccc(NS(=O)(=O)c3ccc(F)cc3)c2O[C@@H]1CN(C)Cc1ccncc1", "cytotoxicity call": "inactive"},
      {"smiles": "C[C@H]1CN([C@@H](C)CO)C(=O)c2cccc(NC(=O)c3nc4ccccc4s3)c2O[C@@H]1CN(C)S(C)(=O)=O", "cytotoxicity call": "inactive"},
      {"smiles": "C[C@@H]1CCCCO[C@@H](CN(C)S(=O)(=O)c2ccc(F)cc2)[C@H](C)CN([C@@H](C)CO)C(=O)c2cc(NC(=O)Nc3ccc(F)cc3)ccc2O1", "cytotoxicity call": "inactive"},
      {"smiles": "NC(=O)c1cccnc1N1CCN(C(=O)[C@@H]2CC(=O)N(C3CC3)C2)CC1", "cytotoxicity call": "inactive"},
      {"smiles": "Cc1ccc(S(=O)(=O)N(C)C[C@H]2Oc3c(NS(=O)(=O)c4cccs4)cccc3C(=O)N([C@H](C)CO)C[C@H]2C)cc1", "cytotoxicity call": "inactive"},
      {"smiles": "Cc1ccccc1NC(=N)N=C(N)N", "cytotoxicity call": "active"},
      {"smiles": "CC(C)CNc1nc(=O)cn[nH]1", "cytotoxicity call": "active"},
      {"smiles": "COc1ccc([Si](C)(C)[C@@H]2[C@@H](CC(=O)N3Cc4ccccc4C[C@H]3CO)O[C@]3(C(=O)N(Cc4ccc(N5CCOC5=O)cc4)c4ccccc43)[C@H]2C)cc1", "cytotoxicity call": "inactive"},
      {"smiles": "O=c1[nH]c2cc(C(F)(F)F)c(N3CCOCC3)cc2n(CP(=O)(O)O)c1=O", "cytotoxicity call": "inactive"},
      {"smiles": "Cc1noc(C)c1NC(=O)Nc1cccc2c1O[C@@H](CN(C)S(=O)(=O)c1ccccc1)[C@@H](C)CN([C@@H](C)CO)C2=O", "cytotoxicity call": "inactive"},
      {"smiles": "OC[C@@H]1CC[C@@H]2O[C@H](CCc3ccc(C#CCc4ccccc4)cc3)[C@@H](n3cc(-c4ccccc4)nn3)C[C@@H]2O1", "cytotoxicity call": "inactive"},
      {"smiles": "C[C@@H]1CN([C@@H](C)CO)C(=O)c2cc(-c3cccnc3)cnc2O[C@@H]1CN(C)Cc1ccc(Oc2ccccc2)cc1", "cytotoxicity call": "inactive"},
      {"smiles": "CCC(=O)N1C[C@]2(CN(C2)C(=O)CN2CCOCC2)c2c([nH]c3cc(ccc23)OC)[C@H]1CO", "cytotoxicity call": "inactive"},
      {"smiles": "C[C@H](CO)N1C[C@H](C)[C@@H](CN(C)C(=O)Cc2ccccc2)OCCCC[C@H](C)Oc2ccc(NC(=O)Cc3ccccc3)cc2C1=O", "cytotoxicity call": "inactive"},
      {"smiles": "CCCCCCOc1cccc(N)c1", "cytotoxicity call": "inactive"},
      {"smiles": "C[C@H]1CN([C@@H](C)CO)C(=O)c2cc(NC(=O)CCN3CCOCC3)ccc2O[C@@H]1CN(C)Cc1ccc(C(=O)O)cc1", "cytotoxicity call": "inactive"},
      {"smiles": "C[C@@H]1CN([C@H](C)CO)C(=O)Cc2cc(NC(=O)Cc3ccccc3)ccc2O[C@@H]1CN(C)Cc1ccc(C(F)(F)F)cc1", "cytotoxicity call": "active"},
      {"smiles": "C[C@H](CO)N1C[C@H](C)[C@@H](CN(C)S(=O)(=O)c2cccs2)Oc2ccc(NS(=O)(=O)c3ccc(F)cc3)cc2CC1=O", "cytotoxicity call": "inactive"},
      {"smiles": "NCc1nc(-c2ccccc2)no1", "cytotoxicity call": "inactive"},
      {"smiles": "C[C@H]1CN([C@@H](C)CO)C(=O)c2cccc(NC(=O)c3ccncc3)c2O[C@H]1CN(C)Cc1ccncc1", "cytotoxicity call": "inactive"},
      {"smiles": "C[C@@H]1CN([C@H](C)CO)C(=O)c2cc(C#Cc3ccncc3)cnc2O[C@@H]1CN(C)S(=O)(=O)c1ccccc1F", "cytotoxicity call": "inactive"}
    ]}
  ]
}
